Screening results from PubChem BioAssay.
Insulin prom inh = inhibitors of insulin promoter-driven GFP, primary screen, imaging, TRM-6 cells (human fetal islet line), eGFP reporter, cell count | reporter expression induced with tamoxifen | inhibition, % at 2 µM | hit rate 0.9% among 130,000 | AID 1273, 2008;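 active = inhibition above the mean plus 3 SD, with well images judged a real hit on visual review, cut at about 60% in these data, passing the limit was not always enough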
Measles CPE = compounds protecting cells from measles virus cytopathic effect, primary screen, measles RdRp inhibitor project, single point, MLSMR library, absorbance; Measles virus-infected cells, CPE protection; protection (pct of control), % at 4 µM; hit rate 1.5% among 140,000; AID 841, 2007; in the data active = protection mostly above about 24%, no sharp cut-off; inactive = mostly below about 26%
SDO1 yeast rescue = growth rescue of sdo1-depleted yeast, primary screen, S. cerevisiae, bone marrow failure model; S. cerevisiae sdo1-depleted JHY4D growth rescue, OD600 30 h; hits give high values; pdr5 snq2 efflux-pump mutant strain; z-score at 10 µM; hit rate 0.21% among 140,000;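 active = z-score above 3 at both the 24 hr and the 30 hr optical density reads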;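 note: z-score against mean and SD of all compound wells on the same plate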
ROMK primary = ROMK potassium channel modulators, primary screen, cell-based, thallium flux, MLSMR library | ATP-sensitive inward rectifier potassium channel 1 (Homo sapiens), P48048 | Tet-inducible ROMK, thallium flux fluorescence; actives lie on both sides | B-score at 10 µM | hit rate 2% among 130,000 | AID 1918, 2009;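 active = signal ratio slope over the read window, or its plate-corrected B-score, at least 3 SD from the plate mean, either direction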;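 note: B-score of the F/F0 ratio slope over 7 to 12 s after thallium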
Target sequence (P48048 whole entry, looked up): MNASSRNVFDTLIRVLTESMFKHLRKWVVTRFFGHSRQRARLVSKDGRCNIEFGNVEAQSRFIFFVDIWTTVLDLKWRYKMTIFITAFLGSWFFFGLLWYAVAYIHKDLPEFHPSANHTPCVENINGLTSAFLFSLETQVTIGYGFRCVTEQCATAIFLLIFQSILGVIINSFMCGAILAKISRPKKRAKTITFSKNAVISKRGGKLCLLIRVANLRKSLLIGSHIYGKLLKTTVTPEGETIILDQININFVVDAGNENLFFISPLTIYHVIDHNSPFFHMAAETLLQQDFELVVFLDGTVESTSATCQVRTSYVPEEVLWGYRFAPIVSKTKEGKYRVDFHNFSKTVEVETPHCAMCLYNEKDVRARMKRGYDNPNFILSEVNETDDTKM
ROMK retest = ROMK channel modulator hit retest, confirmation, cell-based, thallium flux, duplicate, resupplied hits; normalized thallium flux (F/F0 slope) at 10 µM; hit rate 54% among 3,000; shares compounds with ROMK primary; fluorescence ratio; hits give low values;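 active = Flux at 10 µM at least 3 SD below or above vehicle control mean in one or both replicates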
* marks the source's active call; other numbers are inactive results; ? = inconclusive; nt = no result given. This is a sample that favours compounds with a hit; in the whole collection about 3% have one here.

SMILES | Insulin prom inh | Measles CPE | SDO1 yeast rescue | ROMK primary | ROMK retest
O=C(COC(=O)c1cc(-c2cccs2)nn1-c1ccccc1)Nc1ccc(Cl)c([N+](=O)[O-])c1 | -6 | 11 | 0.76 | 0.5 | nt
COc1ccc(OC)c(CN2CCN(c3ccccc3OC)CC2)c1 | -15 | 4 | 0.54 | nt | nt
CCn1cc(C(=O)OCC(=O)N(C)Cc2ccccc2)c(=O)c2ccc(C)nc21 | nt | nt | nt | 2.9* | 0.078
CC(=O)Nc1ccccc1-c1nc2ccccc2nc1OCC(=O)c1ccc(Cl)cc1 | nt | 4 | -0.17 | nt | nt
CC(=O)c1ccc2cccc3c2c1N=CN3C | -130 | 12 | 0.54 | nt | 0.049*
COc1ccc(CCN2C(=O)CC(NNC(=O)c3ccccc3Br)C2=O)cc1OC (configuration not stated) | 24 | 11 | 0.31 | -0.11 | nt
Cc1cccc(NC(=S)N(CCN2CCOCC2)Cc2cc3cc4c(cc3[nH]c2=O)OCCO4)c1 | 36 | nt | nt | 0.13 | nt
O=C1Nc2ccccc2/C1=C/C(=O)c1cccs1 | 16 | 27 | -2.2 | -5.6* | 0.039*
COc1ccc(-n2cc(C(=O)c3cc(Cl)ccc3O)cc(C#N)c2=O)cc1 | -9 | nt | nt | 2.7* | 0.075
COc1ccc(CSC(=N)N)cc1[N+](=O)[O-] | -10 | 6 | 1.4 | -0.27 | nt
Cc1ccnc2nc(C(=O)NCc3cccs3)nn12 | -40 | 3 | 0.65 | -0.087 | nt
CC(C)Sc1nc2c(c(=O)n1C)SC(C)C2 (configuration not stated) | -40 | 2 | -1.1 | nt | nt
Cc1c(Cl)cccc1NC(=O)CNC(=O)c1ccc(F)cc1 | 12 | nt | 0.15 | nt | ?
CC12CCC(C(=O)N3CCC(Cc4ccccc4)CC3)(C(=O)C1=O)C2(C)C (configuration not stated) | 14 | nt | nt | -0.84 | nt
Cc1cccc(C(=O)N2CCC(=O)N(C(COCc3cccc(C(F)(F)F)c3)Cc3ccccc3)CC2)c1 (configuration not stated) | -36 | 19 | 0.08 | -3.3* | 0.058*
CCc1ccc(-n2c(=O)c3ccccc3n(CC(=O)NCc3ccco3)c2=O)cc1 | -78 | nt | nt | -0.17 | nt
COc1ccc(C(=O)N2CCN(c3ccc([N+](=O)[O-])c(NCCc4ccc(OC)c(OC)c4)c3)CC2)cc1 | 45 | 7 | 0.04 | nt | 0.06*
CCC1Oc2ccc(C)cc2N(CC(=O)N(Cc2ccc(C)o2)C2CCCC2)C1=O (configuration not stated) | -256 | 20 | -0.43 | -4.3* | 0.065*
O=C(Nc1cccc(F)c1)c1ccc(CSc2ccccc2)o1 | -20 | 4 | -1.2 | -2.2 | nt
COc1ccc(Cn2nnnc2C(c2ccc(F)cc2)N2CCN(C3CCCC3)CC2)cc1 (configuration not stated) | 0 | 1 | 0.8 | -4.2* | 0.053*
O=C(NC(=S)Nc1ccc(Cc2ccncc2)cc1)c1ccc(F)cc1 | nt | nt | nt | -0.2 | nt
O=C(Cc1ccccc1)Nc1ccc(N2CCOCC2)cc1 | nt | nt | nt | -2* | 0.074
COC(=O)c1ccccc1NC(=S)NC(=O)c1ccc2ccccc2c1 | 11 | 4 | 0.05 | 0.19 | nt
CC(=O)C1=C(c2ccccc2)OC(N)=C(C#N)C1c1ccccc1C (configuration not stated) | -43 | 19 | -0.37 | nt | nt
Cc1ccc(S(=O)(=O)N2CCCN(S(=O)(=O)c3ccc4c(c3)OCCO4)CC2)cc1 | nt | 10 | -0.84 | -3.8* | ?
SMILES | Insulin prom inh | Measles CPE | SDO1 yeast rescue | ROMK primary | ROMK retest
COc1cccc(/C=N/n2c(C)nc3ccccc32)c1OC | -27 | 3 | -1.5 | -2.7 | 0.074
CC(=O)Nc1ccc(S(=O)(=O)N2CCN(Cc3nc4sc(C)c(C)c4c(=O)[nH]3)CC2)cc1 | nt | nt | nt | nt | 0.074
CN=c1scc(C)n1/N=C/c1ccc(O)cc1O | 18 | 3 | -0.97 | nt | ?
CSS(=O)(=O)c1cccc2cccnc12 | nt | nt | nt | nt | 0.09
CCOc1cc2oc(=O)c3c(c2cc1Cl)CCC3 | -29 | 6 | -0.94 | 0.37 | 0.086
Cn1cnnc1SCC(=O)c1cc2ccccc2oc1=O | 30 | 4 | 0.62 | nt | nt
CN(C)CCNC(=O)/C(=C/c1ccc(-c2cccc(Cl)c2)o1)NC(=O)c1ccccc1 | 19 | 3 | -0.15 | -3.7* | 0.056*
Cc1c(NC(=O)CSc2ccccc2F)c(=O)n(-c2ccccc2)n1C | nt | nt | nt | -2.2* | 0.081
CC1(C)N(O)CC(c2cccs2)=[N+]1[O-] | 15 | 5 | 0.6 | 0.16 | nt
Cc1ccc(-c2nc3ccc([N+](=O)[O-])cc3[nH]2)cc1 | nt | nt | nt | 0.049 | nt
CCCCN(CCCC)CC(O)COc1ccccc1C(=O)Nc1ccccc1 (configuration not stated) | nt | nt | nt | -3.5* | 0.053*
CCn1c(C(=O)N2CCC(C(=O)NCCCSC3CCCCC3)CC2)cc2sccc21 | nt | 5 | -2.6 | nt | ?
CN1CCN(c2ccccc2NC(=O)c2ccc(-c3cccc([N+](=O)[O-])c3)o2)CC1 | -20 | 4 | 0.14 | -2.4* | 0.059*
